ADAM10 inh: inhibitors of human ADAM10. O14672. recombinant ADAM10, EDANS/DABCYL FRET peptide cleavage, 3 h. inhibition, % at 7 µM. 370,000 tested, 0.62% active;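 active = inhibition above a per-campaign cutoff equal to the mean of compounds falling between control-based bounds plus 3 SD, cut at about 20% in these data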;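 note: 0% = DMSO wells while the 100% control is not disclosed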
PLCb3 inh: blocks human PLC-beta3 enzyme activity. inhibition, % at 12.2 µM. Q01970. Purified PLC-beta3, fluorogenic substrate, fluorescence. AID 720704. 370,000 tested, 0.18% active; in the data active = inhibition above about 11%;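 note: 0% = median of compound wells on plate and 100% = full blocker control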
KLK7 zymogen act: proKLK7 (human) activation, primary screen. 370,000 tested, 0.9% active. P49862. AID 652039. purified proKLK7, EDANS-DABCYL substrate fluorescence; 100% is mature enzyme control, 0% vehicle. activation, % at 7 µM;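 active = activation above the mean of all tested compounds plus 3 SD, computed per campaign excluding outliers beyond control limits, cut at about 13% in these data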
ADAM17 inh: inhibitors of human ADAM17 | 370,000 tested, 0.83% active | recombinant ADAM17, EDANS/DABCYL FRET peptide cleavage | P78536 | inhibition, % at 6.95 µM;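 active = inhibition above the mean of compounds lying between control limits plus 3 SD, set per campaign, cut at about 8.5% in these data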;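 note: 0% = DMSO-only wells as the low control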
Target sequence (P78536 215-824 limits assumed): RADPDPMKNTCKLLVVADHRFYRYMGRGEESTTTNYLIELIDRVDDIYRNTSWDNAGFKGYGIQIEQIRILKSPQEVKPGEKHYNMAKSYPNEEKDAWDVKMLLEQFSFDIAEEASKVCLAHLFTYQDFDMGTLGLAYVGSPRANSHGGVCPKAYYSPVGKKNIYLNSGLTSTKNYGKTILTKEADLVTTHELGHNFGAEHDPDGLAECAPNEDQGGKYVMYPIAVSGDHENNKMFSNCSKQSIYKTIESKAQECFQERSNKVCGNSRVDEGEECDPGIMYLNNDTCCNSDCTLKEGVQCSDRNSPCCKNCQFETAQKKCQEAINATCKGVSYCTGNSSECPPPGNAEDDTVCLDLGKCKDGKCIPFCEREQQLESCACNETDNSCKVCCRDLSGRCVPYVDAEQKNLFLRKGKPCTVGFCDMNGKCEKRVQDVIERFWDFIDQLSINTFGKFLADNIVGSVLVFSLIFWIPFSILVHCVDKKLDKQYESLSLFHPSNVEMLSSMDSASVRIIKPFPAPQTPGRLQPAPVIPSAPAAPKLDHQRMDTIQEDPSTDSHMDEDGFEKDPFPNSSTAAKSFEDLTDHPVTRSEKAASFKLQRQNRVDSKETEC
PLC-gamma1 inh: PLC-gamma1 (human) inhibition, primary screen | AID 720700 | P19174 | purified PLC-gamma1, fluorogenic substrate, fluorescence | inhibition, % at 12.2 µM | 370,000 tested, 0.84% active; in the data active = inhibition above about 9.5%
ADAM10 confirm: human ADAM10 inhibition, confirmation; shares compounds with ADAM10 inh; ADAM10 QFRET peptide cleavage, EDANS fluorescence; inhibition, % at 6.95 µM; 2,100 tested, 1% active;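 active = inhibition above about 20% chosen separately for each screening run, limit read from the data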;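 note: 0% = DMSO wells and 100% = marimastat wells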
ADAM17 counter: inhibits human ADAM17 in ADAM10 exosite counter-screen. inhibition, % at 6.95 µM. ADAM17 QFRET peptide cleavage, EDANS fluorescence. 2,100 tested, 0.5% active. shares compounds with ADAM10 inh. AID 743214;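 active = mean triplicate inhibition above the solvent-only control wells' mean plus 3 SD, cut at about 12% in these data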;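 note: 0% = DMSO wells and 100% = marimastat wells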
ADAM10 ctr: counter-screen for ADAM17 exosite inhibitors: inhibitors of human ADAM10 | 2,900 tested, 47% active | recombinant ADAM10, EDANS/DABCYL FRET peptide cleavage, 3 h | shares compounds with ADAM17 inh | inhibition, % at 6.95 µM;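 active = mean inhibition over the triplicate runs exceeds the activity threshold set in the earlier primary screen, cut at about 20% in these data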;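 note: 0% = DMSO wells and 100% = marimastat wells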
ADAM17 confirm: confirmation of inhibitors of human ADAM17; shares compounds with ADAM17 inh; recombinant ADAM17, EDANS/DABCYL QFRET peptide cleavage; inhibition, % at 6.95 µM; 2,900 tested, 65% active; AID 743257;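 active = mean inhibition across replicates above the hit cutoff set in the primary screen, cut at about 8.5% in these data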;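 note: 0% = DMSO wells and 100% = marimastat wells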
An asterisk follows results filed as active; i = inactive; x = no result shown. Shown are actives, neighbours in structure and some others; about 2.9% of the full set was active somewhere.

SMILES	ADAM10 inh	PLCb3 inh	KLK7 zymogen act	ADAM17 inh	PLC-gamma1 inh	ADAM10 confirm	ADAM17 counter	ADAM10 ctr	ADAM17 confirm
CCC[C@H]1CN(c2ccc(Br)cc2)C(=O)[C@@H]1CC(=O)Nc1ccccc1	24*	5	1	18*	5	0	0	20*	4
CCOC(=O)c1cccc(NC(=O)CN(C)S(=O)(=O)c2ccco2)c1	0	-2	0	-2	1	x	x	x	x
Cc1ccccc1CN(CC(=O)Nc1cccc([N+](=O)[O-])c1)S(=O)(=O)c1ccc(Cl)cc1	21*	4	1	9.7*	0	8	3	35*	19*
CCC(C(=O)Nc1cccc(C(F)(F)F)c1)c1ccccc1 (stereo not drawn)	14	2	0	8.7*	1	x	x	20*	9.4*
Cc1ccc(NC(=O)C2CCCN(c3nnc(-n4cccc4)s3)C2)cc1C (stereo not drawn)	-7	-4	-1	-3	3	x	x	x	x
CCOc1cc(/C=C/c2ccc3cccc([N+](=O)[O-])c3n2)cc(Cl)c1O	25*	9	-1	15*	8	0	1	11	5
CC(=O)C1=C(C)N(Cc2ccc(F)cc2)C(=S)NC1c1ccc(Cl)cc1 (stereo not drawn)	13	-3	0	3	1	x	x	x	x
CCCc1nc2ccccc2c(C(=O)OCC(=O)Nc2ccc(S(=O)(=O)N3CCOCC3)cc2)c1CC	40*	3	0	18*	3	10	4	30*	18*
COC(=O)c1ccccc1NC(=O)NCC1CCN(Cc2ccc(OC)cc2)CC1	-4	-1	0	-3	-1	x	x	x	x
CCOC(=O)c1ccc(NC(=O)CN(Cc2ccc(Cl)cc2)S(C)(=O)=O)cc1	26*	1	-1	11*	2	1	0	25*	15*
C=CCC[C@@H](Cc1ccc(F)cc1)C(=O)OC[C@H](Cc1c[nH]c2ccccc12)NC(=O)[C@@H](CC=C)CC(=O)NCCO	25*	-3	1	7	9	1	0	x	x
O=C1Nc2ccccc2C(=O)N2[C@H](c3ccccc3)[C@@H]3C(=O)N(Cc4ccccc4)C(=O)[C@@H]3[C@H]12	-2	-4	0	0	-2	x	x	x	x
COc1ccc2c(c1)c1ncn(CCc3ccccc3)c(=O)c1n2C	i	-377	-6	i	-285	x	x	x	x
Cc1ccc(S(=O)(=O)Nc2ccccc2C(N)=O)cc1	-123	-15	-2	-31	-19	x	x	x	x
O=C1/C(=C\c2ccc(O)c(O)c2)SC(=S)N1Cc1ccccc1	23*	-115	0	8.9*	-86	9	4	36*	21*
Cc1ccc(S(=O)(=O)NCC2CN(S(=O)(=O)c3ccc(C)cc3)c3ccccc3C(=O)N2c2ccc(F)cc2)cc1 (stereo not drawn)	23*	6	x	5	6	2	1	x	x
CCOC(=O)C1=CCC(c2ccccc2)N(S(=O)(=O)c2ccccc2)C1 (stereo not drawn)	22*	-11	1	15*	0	3	1	13	6
COc1ccc(CC(N)c2csc(NC(=O)NCCc3ccc(OC)c(OC)c3)n2)cc1 (stereo not drawn)	-2	3	0	1	1	x	x	x	x
O=C(Nc1cccc(C(F)(F)F)c1)N1CCC(c2nc(-c3ccc(F)cc3)no2)CC1	21*	0	0	9.6*	1	6	2	34*	17*
CC(NS(=O)(=O)OCC(Cl)(Cl)Cl)c1ccc(C(C)(C)C)cc1 (stereo not drawn)	31*	9	0	15*	2	9	3	45*	22*
COc1ccc([N+](=O)[O-])cc1NC(=O)COC(=O)c1ccccc1C(=O)c1ccccc1	-1	1	0	-3	4	x	x	x	x
O=C(COc1ccccc1-c1ccccc1)NCc1cccc(Cl)c1	5	-5	0	2	1	x	x	x	x
CC(C)CN1C(=O)C[C@@]2(C(=O)N(C)c3ccc(NC(=O)c4cc(F)ccc4F)cc32)C1c1ccccc1 (stereo partly drawn)	2	3	0	-2	1	x	x	x	x
COc1ccc(C(C)=O)cc1COC(=O)C(CO)NS(=O)(=O)c1ccc(Br)cc1 (stereo not drawn)	5	-5	0	1	0	x	x	x	x
CCOC(=O)CC[C@H]1CC[C@]2(CCCN(C3CCCCC3)C2)O1	-5	1	0	-1	-2	x	x	x	x
SMILES	ADAM10 inh	PLCb3 inh	KLK7 zymogen act	ADAM17 inh	PLC-gamma1 inh	ADAM10 confirm	ADAM17 counter	ADAM10 ctr	ADAM17 confirm
COc1ccc(NC(=O)c2cccc(Oc3ccc([N+](=O)[O-])cc3Cl)c2)cc1	22*	2	0	10*	3	8	3	30*	18*
O=C(CSc1nnc(-c2ccco2)c(-c2ccco2)n1)c1ccccc1	27*	-50	-1	9.0*	-38	4	2	-11	-1
Cc1[nH]c(N=Nc2ccccc2)nc1N=Nc1ccccc1	21*	-2	0	5	4	0	1	x	x
O=C(NCc1ccccc1)C(c1ccc(-c2ccccc2)cc1)N1CCN(CCN2CCOCC2)CC1 (stereo not drawn)	-7	0	0	-3	-2	x	x	x	x
Cc1ccc(O)c(-c2cc(-c3ccccc3C)[nH]n2)c1	24*	2	0	9.8*	1	8	3	27*	12*
Cc1cc(Cl)ccc1NC(=S)NCCc1ccc(Cl)cc1	25*	-3	1	9.8*	7	3	1	17	8
Cc1cc(C)cc(NS(=O)(=O)c2ccc(NC(=S)NC(=O)c3ccc(Br)o3)cc2)c1	21*	-5	2	11*	6	10	4	29*	14*
C(=N\n1cnnc1)/c1ccc(OCc2cccc3ccccc23)cc1	23*	3	0	9.7*	7	0	0	0	4
O=C1CC(=O)N(CCc2ccccc2)C(=O)N1CCc1ccccc1	24*	-2	2	13*	3	5	2	25*	9.9*
O=C(NCc1ccccc1F)C1C2C=CC3(CN(Cc4ccccc4)C(=O)C13)O2 (stereo not drawn)	-7	0	0	1	0	x	x	x	x
Cc1ccc(Cn2nnc3c2-c2ccccc2S(=O)(=O)N(C2CC2)C3)cc1	2	0	0	-1	-2	x	x	x	x
